Compound activity (PubChem)
This is a sample that favours compounds with a hit; in the whole collection about 12% have one here.
G9a inh: G9a (human) methyltransferase inhibition. G9a H3K9 monomethylation, AlphaScreen, 2 h. Potency, µM (doses to about 102 µM), for inactives: at the highest dose activity, negative = inhibition, hits mostly inhibitors. actives 8.8% (n = 350,000). AID 504332; further: on the % scale 0 is the no-effect control and ±100 the full control effect; nearly all actives have a fitted effect of over 75% in size
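Step 1: enzyme (final 20 nM) with compound, 15 min RT. Step 2: substrate peptide 500 nM and SAM 20 uM, 2 h RT. Step 3: anti-H3K9me1 antibody and AlphaScreen beads, 10 min, then plate read.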
BAZ2B block: blocks human BAZ2B. AlphaScreen BAZ2B-H3K14Ac peptide displacement. Q9UIF8. Potency, µM (doses to about 114 µM), inactives show at the highest dose activity change, negative = inhibition, usual class: inhibitors. actives 4.4% (n = 360,000); further: on the % scale 0 is the no-effect control and ±100 the full control effect; nearly all actives have a fitted effect of over 60% in size
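In this displacement format the biotinylated H3(5-23) peptide acetylated at Lys14 serves as ligand at 50 nM, with BAZ2B at 50 nM in PBS pH 7.4 containing 0.01% Tween-20. Donor and acceptor beads are 10 ug/mL final.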
Sfp inh: inhibitors of Bacillus subtilis Sfp phosphopantetheinyl transferase; Biochemical Sfp PPTase activity, qHTS; actives 3.5% (n = 310,000); Q9F4F7; Potency, µM, for the others: largest response in the series, negative = inhibition, hits mostly inhibitors;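 further: the enzyme is Sfp with the accession as filed and its product quenches rhodamine fluorescence; 0% = enzyme reaction without inhibitor and -100% = no enzyme wells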
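Fluorescence-quenching assay: 15 nM Sfp-PPTase preincubated 15 min at room temperature with compound, then 5 uM rhodamine-CoA and 12.5 uM BHQ-2-labelled YbbR peptide added. Fluorescence (ex 525/em 598 nm) read at start and after 30 min; difference gives rate.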
JMJD2A Tudor: blocks the human JMJD2A Tudor domain; AlphaScreen JMJD2A-Tudor / H3K4me3 peptide binding; actives 4.4% (n = 390,000); Potency, µM (doses to about 114 µM), without a hit: at the top dose activity change, negative = inhibition, usual class: inhibitors; further: on the % scale 0 is the no-effect control and ±100 the full control effect; nearly all actives have a fitted effect of over 50% in size
HP1b binding inh: inhibitors of HP1-beta chromodomain binding to methylated histone tails; AlphaScreen HP1-beta / biotin-H3K9me3 peptide binding; Potency, µM (top dose mostly 114 µM), without a hit: at the highest dose activity change, negative = inhibition, usual class: inhibitors; AID 540317; actives 0.56% (n = 390,000); further: nearly all actives have a fitted effect of over 70% in size
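Compound inhibition of the preformed complex between 50 nM HP1-beta and 50 nM biotinylated H3K9me3 peptide was read by AlphaScreen. Buffer was PBS pH 7.4 with 0.01% Tween-20. Incubations ran 30 min at room temperature, with 10 ug/mL donor/acceptor beads.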
* hit, by the source's call; ? = inconclusive; / = no result shown; [ ] = another dose, or the depositor's remark. The call rests on the fitted dose curve; in most records, active means well fitted curve in the direction sought with a large enough effect; inconclusive means small, poorly fitted or top-dose-only effect, or another doubt; inactive means no such curve, though single readings can be large; an effect the other way counts as inactive or inconclusive. Potency means the concentration at half of the fitted maximal effect.

SMILES	G9a inh	BAZ2B block	Sfp inh	JMJD2A Tudor	HP1b binding inh
O=C(NCc1ccc2c(c1)OCO2)C1CCC(CNS(=O)(=O)c2ccccc2)CC1 (centres undefined)	-10.5%[59 µM]	12.7%	-1.5%	-2.5%	22.3%
O=C(c1cc2ccccc2cc1O)N1CCCC(C(F)(F)F)C1 (centres undefined)	/	79.4µM*	-12.4%	-14.7%	26.2%
Clc1cccc(Cl)c1CNC1CCCC1	?	10.6%	-8.2%	-11.7%	29.1%
Cn1c(COc2nnc(-c3ccc(Cl)cc3)c3ccccc23)nc2ccccc21	?	-36.7%	14.7%	-6.0%	25.9%
O=C(Cc1c[nH]c2ccccc12)NCc1ccco1	?	50.1µM*	8.0%	-17.9%	8.2%
COc1ccc(N2CCN(C(=O)COC(=O)[C@@H](NC(=O)c3ccccc3Cl)C(C)C)CC2)cc1	/	/	/	-17.5%	15.3%
NC(=O)[C@H]1CCCN1C(=O)[C@H](Cc1cnc[nH]1)NC(=O)[C@@H]1CCC(=O)N1	/	/	-13.9%	/	/
O=C1/C(=C2\C(=O)N(Cc3ccc(F)cc3)c3ccccc32)SC(=S)N1CCS(=O)(=O)O	?	14.1µM*	-11.0%	10µM*	?
COc1ccc(-c2csc(-c3c(N)c(C(=O)c4ccccc4)n4ccccc34)n2)cc1	43.3%[59 µM]	34.1%	/	-18.8%	75.1%
CN1CCCN(S(=O)(=O)c2cccc(C#N)c2)CC1	56.2µM*	-18.5%	-8.7%	-8.1%	48.2%
O=C(COc1coc(CN2CCc3ccccc3C2)cc1=O)N1CCOCC1	44.7µM*	0.3%	/	-4.3%	37.5%
Cc1ccc(NC(=O)CSc2nncs2)cc1Cl	?	1.9%	/	-11.1%	29.0%
COCCCN(Cc1ccco1)C(=O)c1cc2c(s1)-c1ccccc1OC2	66.2%[59 µM]	89.0%	/	48.0%	86.7%
CN(Cc1cccnc1)C(=O)CC1C(=O)NCCN1CC(c1ccccc1)c1ccccc1 (centres undefined)	-38.6%	-38.4%	6.1%	-11.7%	24.5%
COc1ccc(Br)cc1CN1CCCCCC1	31.6µM*	?	12.6%	22.4µM*	-24.4%
COc1ccccc1NC(=O)CCN1CC(C)OC(C)C1 (centres undefined)	9.7%[59 µM]	7.9%	13.0%	-9.9%	12.4%
COc1ccc(S(=O)(=O)NCc2cccnc2)cc1Br	-2.0%	4.8%	9.2%	2.0%	51.4%
COc1ccc(Br)cc1CN1CCSCC1	44.7µM*	?	-8.2%	3.55µM*	56.2µM*
Cc1cccc(C)c1NC(=S)NCCCN1CCCC1=O	-46.7%[59 µM]	-28.1%	?	-9.1%	-2.7%
CCc1ccc(NC2CC(=O)N(CCc3ccc(OC)c(OC)c3)C2=O)cc1 (centres undefined)	50.1µM*	-26.2%	1.5%	?	?
CCOC(=O)c1cc(-c2ccc(N3CCOCC3)cc2)nn1-c1ccccc1C(=O)O	/	12.6µM*	0.1%	3.16µM*	?
O=C(O)Cc1sc(NCCc2ccccc2)nc1-c1ccc(F)cc1	?	-17.6%	-6.1%	-31.8%	2.9%
CC(C)(C)c1ccc(S(=O)(=O)NNC(=O)c2cc3ccccc3[nH]2)cc1	?	-15.4%	3.2%	?	4.8%
CN1CCN(S(=O)(=O)c2ccc(N3CCc4ccccc4C3)nc2)CC1	-31.3%	-37.9%	11.4%	8.91µM*	-15.6%
O=C(NC1(C(F)(F)F)NC(=O)N(Cc2ccco2)C1=O)c1cccs1 (centres undefined)	?	-5.7%	35.5µM*	-22.3%	-9.6%
SMILES	G9a inh	BAZ2B block	Sfp inh	JMJD2A Tudor	HP1b binding inh
Cc1nnc(SC(C)C(=O)Nc2ccc(Cl)cn2)n1Cc1ccccc1 (centres undefined)	4.7%	9.5%	8.1%	-5.8%	51.9%
COC(=O)c1c(NS(C)(=O)=O)sc2c1CCCC2	?	-5.9%	17.8µM*	-20.1%	34.0%
CCS(=O)(=O)c1ccc(OC)c(N=Nc2ccc(O)c3ncccc23)c1	14.1µM*	8.91µM*	-19.4%	39.8µM*	-1.8%
COc1ccc(N2CCN(C(=O)COC(=O)CCOc3ccc(C(C)(C)C)cc3)CC2)cc1	-42.3%	-9.8%	/	-0.7%	19.8%
COc1ccc(NC(=O)Nc2cc(-c3cn4cccnc4n3)ccc2C)cc1	0.8%[59 µM]	-28.2%	/	-4.1%	51.1%
COc1ccc(Cl)cc1NC(=O)CSc1nc(NS(=O)(=O)c2ccccc2)cc(=O)[nH]1	70.8µM*	-27.8%	0.4%	?	-18.3%
O=C(C1CC1)N1N=C(c2cccc(Br)c2)CC1(O)C(F)(F)F (centres undefined)	72.8%	13.2%	-4.5%	12.9%	23.7%
COc1ccc(-c2c(C)nn(-c3ccccc3)c2NC(C)=O)cc1OC	/	-8.0%	-3.2%	4.9%	53.3%
CC(=O)Nc1ccc(S(=O)(=O)NC(CSc2ccc(C(=O)O)cc2[N+](=O)[O-])C(=O)O)cc1 (centres undefined)	50.1µM*	?	-20.5%	-3.0%	54.6%
c1ccc(-c2ccc3c(c2)c2c4n3CCN=C4CCC2)cc1	20µM*	?	?	56.2µM*	-22.7%
COc1ccc(NC(=O)CC(NCc2ccccn2)C(=O)O)cc1 (centres undefined)	7.7%	3.16µM*	9.5%	12.6µM*	40.1%
CCN(CC(=O)Nc1c(F)cccc1F)C(=O)c1ccc(=O)n(C)n1	/	/	/	-15.5%	3.0%
O=C(c1ccccc1)c1cc2ccc(O)cc2oc1=O	-37.0%[59 µM]	10.5%	-26.2%	-6.7%	16.5%
O=Cc1ccc(Sc2nnc(-c3ccccc3)o2)c([N+](=O)[O-])c1	39.8µM*	44.7µM*	-2.2%	?	-29.6%
O=C(O)c1cc(N/N=C/c2ccc3c(c2)OCCO3)ccc1Cl	?	-35.8%	8.7%	-12.3%	18.8%
CCOc1ccccc1NC(=O)N1CCc2cc(S(=O)(=O)N3CCC(C)CC3)ccc21	-18.6%[59 µM]	-1.9%	/	-7.7%	22.0%
CCc1ccc(NC(=O)c2cc(S(=O)(=O)N3CCc4ccccc43)cn2C)cc1	-26.6%	-32.2%	12.1%	-23.8%	16.1%
Cc1ccc(C)c(OCCCCN2CCNCC2)c1C	?	-22.3%	6.6%	-23.3%	53.6%
COc1ccc(-c2cc(C(F)(F)F)n3nc(C(=O)NCCN4CCOCC4)cc3n2)cc1	7.9%	-11.7%	9.6%	2.8%	48.4%
CCN(CC)c1ccc(/C=N/n2c(=S)[nH]nc(C)c2=O)cc1	-41.8%	-3.5%	79.4µM*	-27.1%	6.8%
Cc1[nH]n(-c2ccccc2)c(=O)c1N=Nc1ccc2c(c1)OCCO2	7.08µM*	6.31µM*	-2.1%	22.4µM*	?
Cc1cc(C)cc(N(CCC#N)C(=O)COC(=O)C2CCN(S(=O)(=O)c3ccc(C)c(C)c3)CC2)c1	-44.3%	6.7%	/	-15.1%	18.6%
COCC(C)NC(=O)NC1(C(F)(F)F)Oc2ccc(Cl)cc2O1 (centres undefined)	35.5µM*	11.5%	-28.1%	-14.5%[57.1 µM]	2.8%
